# In PubChem BioAssay AID1159580 (chemical genetic matrix, 2015):
# About 2,000 (36%) of roughly 5,500 compounds were called active. Not shown: some 18% with an inconclusive outcome. The list shows a part of the results. A number with no mark means an inactive call. Rule as the data show it: active = normalized growth mostly below about 0.91 (no sharp cut-off); inconclusive = no clear call, values can overlap the other calls; inactive = mostly above about 0.92.
# Experiment: chemical genetic growth profiling, strain panel (AID 1159580);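 also: tested at 20 µM; growth read once vehicle control cultures reached saturation at 30 °C; 1 = growth at the plate median or of vehicle wells; lower values mean less growth of the strain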
# Conditions: S. cerevisiae deletion strains, growth OD
compound,measurement,setting,value
O=S(=O)(Oc1ccc(-c2csnn2)cc1)c1ccccc1Cl,normalized growth,"locus YAR019C, strain CDC15, active compounds read low",0.965
same,normalized growth,"locus YBL105C, strain PKC1, active compounds read low",0.98
same,normalized growth,"locus YBR135W, strain CKS1, active compounds read low",0.966
same,normalized growth,"locus YBR136W, strain MEC1, active compounds read low",0.963
same,normalized growth,"locus YBR160W, strain CDC28, active compounds read low",0.971
same,normalized growth,"locus YDL017W, strain CDC7, active compounds read low",0.974
same,normalized growth,"locus YDL028C, strain MPS1, active compounds read low",0.968
same,normalized growth,"locus YDL101C, strain DUN1, active compounds read low",0.956
same,normalized growth,"locus YDL108W, strain KIN28, active compounds read low",0.967
same,normalized growth,"locus YDL132W, strain cdc53, active compounds read low",0.971
same,normalized growth,"locus YDL214C, strain PRR2, active compounds read low",0.939
same,normalized growth,"locus YDR052C, strain DBF4, active compounds read low",0.978
same,normalized growth,"locus YDR054C, strain cdc34, active compounds read low",0.979
same,normalized growth,"locus YDR226W, strain ADK1, active compounds read low",0.969
same,normalized growth,"locus YDR477W, strain SNF1, active compounds read low",0.94
same,normalized growth,"locus YER123W, strain YCK3, active compounds read low",0.915
same,normalized growth,"locus YER133W, strain GLC7, active compounds read low",0.939
same,normalized growth,"locus YFL009W, strain cdc4, active compounds read low",0.973
same,normalized growth,"locus YFL029C, strain CAK1, active compounds read low",0.963
same,normalized growth,"locus YFR003C, strain YPI1, active compounds read low",0.972
same,normalized growth,"locus YFR019W, strain FAB1, active compounds read low",0.913
same,normalized growth,"locus YFR028C, strain CDC14, active compounds read low",0.957
same,normalized growth,"locus YGR040W, strain KSS1, active compounds read low",0.934
same,normalized growth,"locus YGR052W, strain FMP48, active compounds read low",0.969
same,normalized growth,"locus YGR092W, strain DBF2, active compounds read low",0.935
same,normalized growth,"locus YHR030C, strain SLT2, active compounds read low",0.907
same,normalized growth,"locus YHR079C, strain IRE1, active compounds read low",0.929
same,normalized growth,"locus YHR082C, strain KSP1, active compounds read low",0.948
same,normalized growth,"locus YHR205W, strain SCH9, active compounds read low",0.946
same,normalized growth,"locus YIL147C, strain SLN1, active compounds read low",0.968
same,normalized growth,"locus YJL095W, strain BCK1, active compounds read low",0.936
same,normalized growth,"locus YJL128C, strain PBS2, active compounds read low",0.938
same,normalized growth,"locus YJL157C, strain FAR1, active compounds read low",0.947
same,normalized growth,"locus YJR016C, strain ILV3, active compounds read low",0.978
same,normalized growth,"locus YJR066W, strain TOR1 (second series), active compounds read low",0.909
same,normalized growth,"locus YJR066W, strain TOR1, active compounds read low",0.921
same,normalized growth,"locus YKL048C, strain ELM1, active compounds read low",0.988
same,normalized growth,"locus YKL067W, strain YNK1, active compounds read low",0.933
same,normalized growth,"locus YKL101W, strain HSL1, active compounds read low",0.951
same,normalized growth,"locus YKL193C, strain SDS22, active compounds read low",0.967
same,normalized growth,"locus YKL203C, strain TOR2, active compounds read low",0.989
same,normalized growth,"locus YLR113W, strain HOG1, active compounds read low",0.854 (active)
same,normalized growth,"locus YLR133W, strain CKI1, active compounds read low",0.947
same,normalized growth,"locus YLR403W, strain SFP1, active compounds read low",0.927
same,normalized growth,"locus YML070W, strain DAK1, active compounds read low",0.922
same,normalized growth,"locus YMR001C, strain CDC5, active compounds read low",0.968
same,normalized growth,"locus YMR205C, strain PFK2 (second series), active compounds read low",0.941
same,normalized growth,"locus YMR277W, strain FCP1, active compounds read low",0.965
same,normalized growth,"locus YNL006W, strain LST8, active compounds read low",0.981
same,normalized growth,"locus YNL020C, strain ARK1, active compounds read low",0.973
same,normalized growth,"locus YNL161W, strain CBK1, active compounds read low",0.969
same,normalized growth,"locus YNL183C, strain NPR1, active compounds read low",0.896
same,normalized growth,"locus YNL207W, strain RIO2, active compounds read low",0.971
same,normalized growth,"locus YNL222W, strain SSU72, active compounds read low",0.975
same,normalized growth,"locus YNL307C, strain MCK1 (second series), active compounds read low",0.96
same,normalized growth,"locus YOL078W, strain AVO1, active compounds read low",0.974
same,normalized growth,"locus YOL136C, strain PFK27, active compounds read low",0.916
same,normalized growth,"locus YOR061W, strain CKA2, active compounds read low",0.923
same,normalized growth,"locus YOR119C, strain RIO1, active compounds read low",0.964
same,normalized growth,"locus YOR231W, strain MKK1, active compounds read low",0.906
same,normalized growth,"locus YOR329C, strain SCD5, active compounds read low",0.966
same,normalized growth,"locus YPL031C, strain PHO85, active compounds read low",0.946
same,normalized growth,"locus YPL153C, strain RAD53, active compounds read low",0.956
same,normalized growth,"locus YPL204W, strain HRR25, active compounds read low",0.931
same,normalized growth,"locus YPL209C, strain IPL1, active compounds read low",0.975
same,normalized growth,"locus YPL256C, strain CLN2, active compounds read low",0.881
same,normalized growth,"locus YPR025C, strain CCL1, active compounds read low",0.968
same,normalized growth,"locus YPR106W, strain ISR1, active compounds read low",0.961
same,normalized growth,"locus YPR111W, strain DBF20, active compounds read low",0.964
same,normalized growth,"strain NNK1, active compounds read low",0.96
same,normalized growth,"strain TSCII, active compounds read low",0.995
